As usually defined, the inhibition is the percentage by which the read-out fell short of the control.

Several values for one entry are separate records, joined by “and”; a condition that tells them apart may be missing. Equal entries are not always repeated. Activity calls are given as the source filed them. No rule for the calls is given here.

A short description of this assay: inhibition of Brca1/Bard1 split-luciferase complementation, confirmation, counter-screen for Mdm2/MdmX interaction inhibitor project, luminescence, single concentration (AID 504668). The note with it: Brca1/Bard1 bimolecular luciferase complementation counterscreen, at 8 µM, active compounds read high.
In the case of `C[C@@H](NC(=O)OC(C)(C)C)c1nnc(S(=O)(=O)Cc2ccccc2)o1`, the inhibition was 24.9% (active). Next, `COc1cc(/C=C2\CC/C(=C\c3cc(OC)c(O)c(OC)c3)C2=O)cc(OC)c1O`: 25.6% (active); `COc1ccc(-n2c(SCC(=O)Nc3ncc(Cl)cc3Cl)nc3ccccc32)cc1`: 29.2% (active); `Oc1ccc(COCc2ccccc2)c2cccnc12`: 28.7% (active). Consider `O=C(N/N=C/c1cc(Br)cc(Br)c1O)c1cccc(S(=O)(=O)N2CCOCC2)c1`, for which the inhibition is 29.6% (active).

Take `CCOC(=O)c1c(-c2ccccc2)oc2ccc(OCC(O)CN(C)C)cc12` (stereo not given): the inhibition is 32.5% (active).

For the compound `CN(C)CCCNC(=O)/C(=C\c1ccc(-c2ccc(Br)cc2)o1)NC(=O)c1ccccc1`, the inhibition was 29.2% (active).

Turning to `Cc1ncc(CO)c(/C=N/Nc2ccc(C(F)(F)F)cn2)c1O`, the inhibition was 33.8% (active). Regarding `COC(=O)[C@@H]1[C@@H](C#N)C2(c3ccccc3-c3ccccc32)N(c2ccc(Cl)cc2)N1C#N`, the inhibition is 32.8% (active). Turning to `Cc1cc(C)c(S(=O)(=O)N2CCCCC2CCNC(=O)C(=O)NC2CC2)c(C)c1` (stereo not given), the inhibition was 25.4% (active). For `Oc1c(CN2CCN(c3ccccn3)CC2)cc(Cl)c2cccnc12`, the inhibition is 28% (active). Next, `Cc1nc(NC2=NCN(CCCN3CCOCC3)CN2)nc2c(C)cccc12`: 25.4% (active); `CC(=O)Oc1c(C)cc(Cl)cc1C(=O)Nc1ccc([N+](=O)[O-])cc1Cl`: 27.7% (active); `c1ccc(-[n+]2nc(Nc3cccc4ccccc34)sc2-c2c3ccccc3cc3ccccc23)cc1`: 23.6% (active). Next, `CCCCC(=O)NC(c1cccs1)c1cc(Cl)c2cccnc2c1O` (stereo not given): 28.5% (active). Regarding `Cc1ccccc1-c1cc(C(=O)Nc2sc(C(=O)OC(C)C)c(C)c2C#N)c2ccccc2n1`, the inhibition was 23.7% (active). Next, `O=C(N/N=C(\Cc1ncc[nH]1)c1ccccc1)c1cccnc1`: 33.1% (active); `COc1ccc(C(NC(C)=O)c2cc(Cl)c3cccnc3c2O)cc1` (stereo not given): 29.3% (active). With `Cc1ccc(C(=O)Nc2nc(-c3ccccn3)cs2)cc1S(=O)(=O)N1CCOCC1`, the inhibition is 23.2% (active). Next, `O=C(CCl)c1ccc2c(c1)CCN2C(=O)C1CC1`: 27% (active). Regarding `CC(=O)/C(C#N)=C1\NC(=O)C(Cc2cc(Cl)ccc2Cl)S1` (stereo not given), the inhibition was 31.2% (active). On to `C1CCC(C(CC2CCCCN2)C2CCCCC2)CC1` (stereo not given), for which the inhibition was 35.2% (active) and 23.8% (active).

Take `N=c1c(S(=O)(=O)c2ccc(Cl)cc2)cc2c(=O)n3ccccc3nc2n1CCc1ccccc1`: the inhibition was 24.9% (active). As for `Cn1ccc2cc(-c3ccc4ncnc(NCc5cccs5)c4c3)ccc21`, the inhibition was 25% (active).

In the case of `O=C1/C(=C/c2ccc(F)cc2)SC(=S)N1CCCC(=O)N1CCCCC1CCO` (stereo not given), the inhibition was 23.7% (active). Next, `O=C(COc1ccc(F)cc1Cl)Nc1nc(-c2ccccn2)cs1`: 33.8% (active); `CC(C)[C@H](NC(=O)c1ccccc1Cl)C(=O)Nc1nc(-c2ccccn2)cs1`: 35.6% (active). In the case of `Oc1ccccc1CNc1ccc(Br)cn1`, the inhibition is 28.8% (active). Next, `COc1cccc(/C=C2\SC(=S)N(CCCC(=O)N3CCCC3)C2=O)c1`: 35% (active). Consider `C=CC(=O)N1c2ccccc2Sc2ccc(NC(=O)OCC)cc21`, for which the inhibition is 35.2% (active).

`CCN1/C(=C/c2ccc3cccc(C)c3[n+]2CC)Sc2ccccc21`: the inhibition was 26.4% (active). Turning to `CN1C2CCC1/C(=C\c1ccccc1F)C(=O)/C2=C/c1ccccc1F`, the inhibition is 35.1% (active). Consider `N#CC(c1ccc(Cl)cc1)c1ccc2c(C(F)(F)F)cc(C(F)(F)F)nc2n1` (stereo not given), for which the inhibition was 24% (active).

For the compound `O=C(CCN1C(=O)/C(=C/c2ccccc2F)SC1=S)NCCc1ccc(O)cc1`, the inhibition was 33% (active). On to `CC(C)c1ccc(/C=C2\SC(=S)N(CCC(=O)N3CCCCC3CCO)C2=O)cc1` (stereo not given), for which the inhibition is 29.9% (active). Take `CCN1CCN(CCNC(=O)c2ccc(/C=C3/Sc4ccccc4N(Cc4cccc(C)c4)C3=O)cc2)CC1`: the inhibition is 27.6% (active). For the compound `O=C(Nc1nc(-c2ccccn2)cs1)c1ccc(Cl)s1`, the inhibition was 24.4% (active).

As for `COc1ccc2cc1Oc1ccc(cc1)C[C@H]1c3c(cc4c(c3Oc3cc5c(cc3OC)CCN(C)[C@@H]5C2)OCO4)CCN1C`, the inhibition was 31.6% (active). Next, `COc1ccc2nc(N=Nc3ccc(O)c4ccccc34)sc2c1`: 35.3% (active). Next, `Clc1cc2cccnc2c2ncccc12`: 31.6% (active).

(Values after PubChem BioAssay.)
